# Data published in PubChem BioAssay (EPA / NIEHS).
# Activity calls are given as the source filed them. Rule for the calls: active = hit-call score of the fitted dose curve at least 0.9, where 1 is the maximum; inactive = score below 0.9.
# Test: Tanguay_ZF_120hpf_MO24: Oregon State University Tanguay Lab 24 Hour Post-fertilization zebrafish Assay for Mortality (AID 2284389)
# Protocol: Tanguay_ZF_120hpf is a whole embryo, multiplexed endpoint assay using zebrafish larvae exposed for 120 hours post fertilization on a 96-well plate.Tanguay_ZF_120hpf_MO24 is one of one assay component(s) measured or calculated from the Tanguay_ZF_120hpf assay. It is designed to make measurements of zebrafish development as detected with brightfield microscopy of developing zebrafish embryos.Data from the assay component Tanguay_ZF_120hpf_MO24 was analyzed into 1 assay endpoints. This assay endpoint, Tanguay_ZF_120hpf_MO24, was analyzed in the positive analysis fitting direction relative to DMSO as the negative control and baseline of activity. Using a type of viability reporter, gain-of-signal activity can be used to understand changes in developmentals as they relate to the whole embryo. To generalize the intended target to other relatable targets, this assay endpoint is annotated to the zebrafish development intended target family, where the subfamily is embryonic mortality.
# Zebrafish husbandry: Tropical 5D wild-type adult zebrafish were housed in at an approximate density of 1000 per 100 gallon tank at the Sinnhuber Aquatic Research Laboratory, Oregon State University, Corvallis, OR. Each tank was kept at standard laboratory conditions of 28C on a 14-h light/10-h dark photoperiod in fish water consisting of reverse osmosis water supplemented with a commercially available salt (Instant Ocean). Spawning funnels were placed into the tanks the night prior, and embryos were collected and staged. To increase bioavailability, the chorion was enzymatically removed using pronase (63.6mg/ml, >/= 3.5U/mg, Sigma-Aldrich: P5147) at 4 hours post fertilization (hpf) using a custom automated dechorionator.Chemical exposures: Six hpf dechorionated embryos were placed 1 embryo per well in a 96-well plate prefilled with 90 ul of EM using automated embryo placement systems (AEPS). Ten microliters of each row of dilution plate 2 was added to 2 exposure plates. The final DMSO concentration used was 0.64% (vol/vol). Thirty-two embryos were also exposed to 5uM trimethyltin chloride (positive control). Plates were sealed to prevent evaporation and foil covered to reduce light exposure and kept in a 28C incubator. Embryos were statically exposed until 120 hpf. At 24 hpf, embryos were assessed for photomotor response using a custom photomotor response analysis tool (PRAT) and for developmental toxicity endpoints (MO24: mortality at 24 hpf, DP: developmental progression, SM: spontaneous movement, and NC: notochord distortion). At 120 hpf, locomotor activity was measured using Viewpoint Zebralab and assessed for 13 endpoints. Zebrafish acquisition and analysis program (ZAAP), a custom program designed to inventory, acquire, and manage zebrafish data, was used to collect developmental endpoints as either present or absent (i.e., binary responses were recorded). If mortality occurred for an embryo (at either 24 or 120 hpf), the non-mortality endpoints were not measured.
SMILES,outcome,AC50
OCCC(F)(F)C(F)(F)C(F)(F)C(F)(F)F,inactive,
FC(F)(F)C(F)(F)C(F)(F)C(F)(F)C(F)(F)C(F)(F)I,inactive,
O=S(=O)(O)CCC(F)(F)C(F)(F)C(F)(F)C(F)(F)C(F)(F)C(F)(F)F,inactive,
O=C(Cl)C(F)(F)C(F)(F)C(F)(F)C(=O)Cl,,57.3 µM (active)
OC(O)(C(F)C(O)(O)C(F)(F)F)C(F)(F)F,inactive,
FC(F)(F)COC(OCC(F)(F)F)OCC(F)(F)F,inactive,
FC(F)=C(F)C(F)(F)C(F)(F)C(F)(F)C(F)(F)C(F)(F)C(F)(F)F,inactive,
C[Si](C)(C)C(F)(F)C(F)(F)C(F)(F)F,inactive,
NCC(F)(F)C(F)(F)C(F)(F)C(F)(F)F,inactive,
FC(F)C(F)(F)COCC1CO1 (stereo not given),inactive,
